# Screens (PubChem BioAssay)
# NALP1 inh = blocks the NALP1 inflammasome reconstituted in yeast; 280,000 tested, 0.61% active; S. cerevisiae NALP1/ASC/caspase-1 growth, X-gal OD620, 72 h; AID 2071; inhibition, % at 10 µM; in the data active means inhibition mostly above about 24%, no sharp cut-off; inactive means mostly below about 32%
# PolyA inh = blocks polyadenylation in yeast reporter cells. S. cerevisiae SKY197-pL101 polyadenylation reporter, beta-gal luminescence; efflux-impaired pdr1/pdr3 knockout yeast; score 100 = 6 SD above DMSO. 300,000 tested, 0.02% active. activity score, % at 12 µM;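 active means lowest replicate activity score at least 50, where 100 means six control SD above control mean; inconclusive means lowest score under 50 but half or more replicates reach 50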;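 further: yeast exposed to compound for 9 h at 30 °C; higher score means more reporter readthrough which indicates perturbed polyadenylation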
# A3G deaminase = blocks human APOBEC3G single-stranded DNA deamination | recombinant A3G, ssDNA deamination FAM/TAMRA fluorescence | inhibition, % at 20 µM | 330,000 tested, 0.28% active;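 active means inhibition of at least 40% at 20 µM, with no more than 30% in the related APOBEC3A deaminase screen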;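 further: plate controls were DMSO wells with A3G for no effect and wells lacking A3G enzyme for full effect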
# Target sequence (Q9HC16 whole entry, looked up): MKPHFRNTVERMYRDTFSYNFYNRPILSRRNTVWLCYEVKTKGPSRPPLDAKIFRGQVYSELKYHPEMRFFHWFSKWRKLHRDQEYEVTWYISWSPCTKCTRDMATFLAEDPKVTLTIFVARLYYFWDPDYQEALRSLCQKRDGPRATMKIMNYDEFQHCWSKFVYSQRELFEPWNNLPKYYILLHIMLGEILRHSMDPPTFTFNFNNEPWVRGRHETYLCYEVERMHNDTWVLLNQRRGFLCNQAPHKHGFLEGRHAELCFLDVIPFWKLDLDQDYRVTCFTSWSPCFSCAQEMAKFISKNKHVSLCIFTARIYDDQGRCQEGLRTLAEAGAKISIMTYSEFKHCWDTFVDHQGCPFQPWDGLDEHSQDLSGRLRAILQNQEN
# A3A deaminase = blocks human APOBEC3A ssDNA deamination. P31941. recombinant A3A, FAM/TAMRA ssDNA deamination fluorescence. inhibition, % at 20 µM. 330,000 tested, 0.41% active;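 active means at least 40% inhibition at 20 µM here, with at most 30% in a related deaminase screen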;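 further: plate controls were A3A with DMSO for no effect and wells lacking A3A enzyme for full effect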
# Numbers without * were called inactive; ? = inconclusive; · = no result shown. In the library only some 1.2% were active in any assay of this set; here they are far more common.
SMILES,NALP1 inh,PolyA inh,A3G deaminase,A3A deaminase
CC(C)c1onc(C(=O)N(C)Cc2ccccc2)c1[N+](=O)[O-],52.9*,2.9,-5.3,0.4
Cc1cccc(NC(=O)CSc2nnc(CNC(=O)c3ccco3)n2C)c1,4.7,10.7,-6.8,2.7
Nc1ccc2nc(SCC(=O)N3CCOCC3)sc2c1,39.6*,-0.8,-2.1,-4.1
COc1ccc(NC(=O)/C(C#N)=C\c2ccc(N3CCOCC3)o2)cc1,7.0,-21.4,-19.9,-9.6
CN(c1ccccc1)c1cc(Br)nc(Br)c1,·,14.2,-8.2,-5.9
CC(C)(C)OC(=O)C[C@@H]1C/C=C\C[C@@H](CC(=O)N(CCO)Cc2ccccc2)C(=O)N[C@H](C(C)(C)C)COC1=O,·,·,-7.9,-1.0
CCCc1[nH]nc2c1C(c1ccoc1)C(C#N)=C(N)O2 (stereo not given),57.7*,-5.8,-2.9,0.8
C[C@@]12C(=O)N(CC3CC3)CC(=O)N1[C@H](/C=C/c1ccccc1)[C@@H]1C(=O)N(c3ccccc3)C(=O)[C@@H]12,16.6,5.6,3.3,1.4
CC(=O)Nc1nc2ccc(Br)cc2s1,28.8*,-15.7,-7.9,-6.1
Cc1ccc2oc(=O)c3cnn(CC(=O)N(CCN(C)C)Cc4ccco4)c3c2c1,41.1*,3.8,-4.1,-1.7
S=C(NCC1CCCO1)NC12CC3CC(CC(C3)C1)C2 (stereo not given),19.8*,-12.1,-7.4,-1.4
CCCOc1ccc(-c2c(C(=O)N/N=C/c3ccccc3OCC)nnn2-c2nonc2N)cc1,27.0,-39.9,10.8,7.2
Cc1cc(C)c(S(=O)(=O)Nc2cc(SCC(=O)O)c(O)c3ccccc23)cc1C,49.2*,7.3,·,·
N#C/C(=N/Nc1ccc(OC(F)(F)F)cc1)C(N)=S,6.6,-4.6,14.0,1.9
COCCN(C(=O)COC(=O)C1CCC(C(C)(C)C)CC1)c1c(N)n(Cc2ccccc2)c(=O)[nH]c1=O (stereo not given),·,3.6,-6.2,10.5
Cc1nn(-c2ccccc2)c(C)c1C(=O)OCC(=O)Nc1cccc(S(N)(=O)=O)c1,·,·,1.7,-0.6
N/C(Cc1ccc([N+](=O)[O-])cc1)=N\OC(=O)c1ccccc1Br,68.4*,-11.9,5.1,-2.2
OC(CCCCN1CCCCC1)c1ccccc1 (stereo not given),-0.5,-0.8,-1.7,-0.4
Cc1ccc2nc(N(CCN(C)C)C(=O)/C=C/c3cccs3)sc2c1,56.5*,7.4,-5.0,-3.0
O=C1c2ccccc2C(=O)N1CCSc1ncn[nH]1,13.9,5.9,-5.0,-3.0
COc1ccc(N=Cc2ccc[nH]2)cc1,36.0*,13.8,-6.8,-3.1
Cc1cccc(C)c1NC(=O)CN1C(=O)S/C(=C\c2cccn2C)C1=O,39.8*,-11.3,-6.8,-7.6
C[N+]1(CCC(=O)c2ccccc2)CCCCC1,23.5,16.4,33.9,64.7
Cn1cc(/C=C(\NC(=O)c2ccccc2)C(=O)NCCCN2CCOCC2)c2ccccc21,16.6,-12.5,-1.1,-2.4
CSCCC(NS(=O)(=O)c1ccc(C)cc1)C(=O)N1CCN(S(=O)(=O)c2ccc(F)cc2)CC1 (stereo not given),·,-3.2,-10.4,-1.8
SMILES,NALP1 inh,PolyA inh,A3G deaminase,A3A deaminase
CC(OC(=O)C1=Cc2ccccc2OC1)C(=O)NCc1ccco1 (stereo not given),10.8,33.3,-3.3,-2.7
CC(NC(=O)c1ccc(Br)cc1)c1ccccc1 (stereo not given),16.4,70.1*,0.9,-1.0
N#C/C(=C/c1ccc(N2CCCCCC2)o1)c1cccc(F)c1,21.2,-42.7,10.0,-2.1
COc1ccc(CCNCc2ccc(OCc3ccccc3)cc2)cc1,45.2*,-12.5,-3.9,-2.0
CC(C)c1ccc(CN2CCN(C(=O)CCl)CC2)cc1,59.3*,·,·,·
Cc1ccc(CSCC2Nc3ccc(C(=O)N4CCN(c5cccc(C)c5)C(C)C4)cc3NC2=O)cc1 (stereo not given),-1.7,-26.5,45.8*,-22.5
Cc1ccc(-c2nnn(CC(=O)Nc3nnc(C(C)C)s3)n2)cc1,37.3*,-10.6,-5.1,-1.5
CCOc1ccccc1CN1CCN(Cc2nc3c(s2)CCCC3)CC1CCO (stereo not given),35.1*,0.3,-6.9,-6.1
CCn1cc(C(=O)O)c(=O)c2cnc(N3CCN(C(=S)Nc4ccccc4Cl)CC3)nc21,-3.2,22.2,-5.6,-7.8
Clc1ccccc1OCCn1cnc2ccccc21,30.0*,-33.1,2.6,5.2
NCCc1nnc(SCc2c(Cl)cccc2Cl)o1,39.1*,-68.8,1.4,3.6
COc1ccc(C(=O)N(Cc2sccc2C)C2CCS(=O)(=O)C2)cc1 (stereo not given),26.1*,-4.2,-7.2,-6.4
CCC1CCCCN1C(=O)COc1cc(=O)n(C)c2ccccc12 (stereo not given),-2.5,5.1,-8.4,-0.5
C1CCC(C(CC2CCCCN2)C2CCCCC2)CC1 (stereo not given),71.3*,8.4,-4.0,4.0
